# Literature values as cited in PubChem BioAssay AID977611.
# In all, about 3,900 compounds went through this assay and about 3,900 (100%) were called active. No cut-off is given here; in the data, nearly all actives have Kd up to about 4200 µM. The set was probably picked from earlier hits. This is one part of the list. Where a SMILES comes first, the peptide text is derived from it. Square brackets hold non-standard residues; d marks the D form. Residues, ends and D or L forms follow the SMILES beside them. Bridges are numbered along the chain shown (N, C = ends). Peptide text beside a SMILES is read from it. [ ]: non-standard residue; d: D form. Orn(CH(NH2)2) = NC(N)NCCC[C@H](N)C(=O)O
# Assay: PubChem AID 977611
# Conditions: PDB protein-ligand complexes, literature Kd
compound,measurement,setting,value
C[C@H](N)C(=O)N[C@@H](Cc1c[nH]c2ccccc12)C(=O)N[C@@H](CC(N)=O)C(=O)N[C@@H](CO)C(=O)O (H-AWNS-OH),Kd,"protein: mRNA-capping enzyme subunit alpha Pce1, PDB entry 4pz8",1.19 µM (active)
H-GWNSFQSS-OH,Kd,"protein: GAE domain of ADP-ribosylation factor-binding protein GGA1(GGA1-GAE), PDB entry 2dwx",180 µM (active)
N[C@@H](CC(=O)O)C(=O)N[C@@H](Cc1c[nH]c2ccccc12)C(=O)N[C@@H](CCC(=O)O)C(=O)N[C@@H](Cc1ccccc1)C(=O)O (H-DWEF-OH),Kd,"protein: human protein 25? (MO25?), PDB entry 1upk",0.4 µM (active)
CC(C)C[C@H](NC(=O)[C@H](CO)NC(=O)[C@H](CCCCN)NC(=O)[C@H](CCCCN)NC(=O)[C@H](CC(C)C)NC(=O)[C@H](CO[P+](O)(O)O)NC(=O)[C@H](CCCCN)NC(=O)[C@@H](NC(=O)[C@H](CCCN=C(N)N)NC(=O)[C@H](CO)NC(=O)[C@H](C)N)C(C)C)C(=O)N[C@@H](CCCN=C(N)N)C(=O)N[C@@H](CCC(N)=O)C(=O)N[C@@H](CO)C(=O)N[C@@H](Cc1ccccc1)C(=O)O,Kd,"protein: Disks large homolog 4, Dlg GK, PDB entry 3wp0",10.2 µM (active)
CSCC[C@H](NC(=O)[C@H](CCCN=C(N)N)NC(=O)[C@H](CCCN=C(N)N)NC(=O)[C@H](Cc1ccccc1)NC(=O)[C@H](CO[P+](O)(O)O)NC(=O)[C@H](CCC(N)=O)NC(=O)[C@H](CCCN=C(N)N)NC(=O)[C@H](CC(C)C)NC(=O)[C@H](CO)NC(=O)[C@H](CCCCN)NC(=O)[C@@H](N)CCCCN)C(=O)N[C@@H](C)C(=O)O,Kd,"protein: Disks large homolog 4, Dlg GK, PDB entry 3wp1",14.1 µM (active)
H-AIIGLMVGGVV-OH,Kd,"protein: ponezumab Fab, PDB entry 3u0t",0.0003 µM (active)
CC[C@H](C)[C@H](NC(=O)[C@@H](N)CC(=O)O)C(=O)N[C@@H](CC(=O)O)C(=O)N[C@H](C(=O)N[C@@H](CCSC)C(=O)NCC(=O)N[C@@H](CC(C)C)C(=O)O)C(C)C (H-DIDVMGL-OH),Kd,"protein: Rhodopsin, PDB entry 4pxf",800 µM (active)
CC(C)C[C@H](NC(=O)[C@@H](NC(=O)[C@@H]1CCCN1C(=O)[C@@H]1CCCN1C(=O)[C@@H]1CCCN1)[C@@H](C)O)C(=O)N1CCC[C@H]1C(=O)N[C@@H](CCCCN)C(=O)N1CCC[C@H]1C(=O)N[C@@H](C)C(=O)N[C@@H](C)C(=O)N1CCC[C@H]1C(=O)O (H-PPPTLPKPAAP-OH),Kd,"protein: Nebulette, PDB entry 4f14",12.9 µM (active)
CC(C)C[C@@H](C=O)NC(=O)[C@H](CC(C)C)NC(=O)[C@@H]1CCCN1C(=O)[C@H](CCCCN)NC(=O)[C@@H]1CCCN1C(=O)[C@H](C)NC(=O)[C@@H](NC(=O)[C@@H]1CCCN1C(=O)[C@H](CCCNC(N)N)NC(=O)[C@@H]1CCCN1C(=O)[C@@H]1CCCN1C(=O)[C@@H]1CCCN1)[C@@H](C)O (H-PPP[Orn(CH(NH2)2)]PTAPKPLL-aldehyde),Kd,"protein: Mona/GadsSH3C, PDB entry 2w10",0.17 µM (active)
CC(C)C[C@H](NC(=O)[C@@H]1CCCN1C(=O)[C@H](CCCNC(N)N)NC(=O)[C@@H]1CCCN1C(=O)[C@@H]1CCCN1)C(=O)N1CCC[C@H]1C(=O)N[C@H](C(=O)N[C@@H](C)C(=O)N1CCC[C@H]1C(=O)NCC(=O)N[C@@H](CO)C(=O)N[C@@H](CO)C(=O)N[C@@H](CCCCN)C(=O)N[C@H](C(=O)O)[C@@H](C)O)C(C)C (H-PP[Orn(CH(NH2)2)]PLPVAPGSSKT-OH),Kd,"protein: Fny(SH3 domain, 82 - 148), PDB entry 1azg",16 µM (active)
H-PPPLPP-OH,Kd,"protein: WW domain of Formin-binding protein 11(FBP11), PDB entry 1ywi",371 µM (active)
O=C(O)CNC(=O)[C@@H]1CCCN1C(=O)[C@@H]1CCCN1C(=O)CNC(=O)[C@@H]1CCCN1C(=O)[C@@H]1CCCN1C(=O)CNC(=O)[C@@H]1CCCN1C(=O)[C@@H]1CCCN1 (H-PPGPPGPPG-OH),Kd,"protein: PROLYL 4-HYDROXYLASE SUBUNIT ALPHA-1, PDB entry 4bt9",144 µM (active)
O=C(O)[C@@H]1CCCN1C(=O)[C@@H]1CCCN1C(=O)[C@@H]1CCCN1C(=O)[C@@H]1CCCN1C(=O)[C@@H]1CCCN1C(=O)[C@@H]1CCCN1C(=O)[C@@H]1CCCN1C(=O)[C@@H]1CCCN1C(=O)[C@@H]1CCCN1 (H-PPPPPPPPP-OH),Kd,"protein: PROLYL 4-HYDROXYLASE SUBUNIT ALPHA-1, PDB entry 4btb",9.8 µM (active)
COC(=O)c1cccc2[nH]ccc12,Kd,"protein: DNA REPAIR AND RECOMBINATION PROTEIN RADA, PDB entry 4b35",1300 µM (active)
CC1C(=O)OC2=C1C=COC2 (stereo not given),Kd,"protein: Hydrolase, alpha/beta fold family protein, PDB entry 4jym",9.05 µM (active)
C=C(C)/C=C/[C@H]1[C@@H](C)CCCC1(C)C,Kd,"protein: Cellular Retinal Binding Protein, PDB entry 4ciz",0.051 µM (active)
CC(C)C(=O)C[N+]1=C2N=C(N3CCOC[C@H]3C)CC(=O)N2CC[C@H]1C(F)(F)F,Kd,"protein: PHOSPHATIDYLINOSITOL 3-KINASE CATALYTIC SUBUNIT TYPE 3 Vsp34, PDB entry 4uwl",0.0027 µM (active)
Cn1cnc2nc(N)[nH]c(=O)c21,Kd,"protein: rRNA N-glycosidase, PDB entry 4i47",0.12 µM (active)
NCC(=O)NCC(=O)NCC(=O)N[C@@H](CO[P+](O)(O)O)C(=O)NCC(=O)NCC(=O)NCC(=O)O,Kd,"protein: 14-3-3 protein, PDB entry 1a37",0.12 µM (active)
OC[C@H]1O[C@@H](Sc2ccc3ccccc3c2)[C@H](O)[C@@H](O)[C@H]1O,Kd,"protein: PA-I GALACTOPHILIC LECTIN, PDB entry 4a6s",6.3 µM (active)
CC[C@H](C)[C@@H]1NC(=O)[C@H](CCCCN)NC(=O)[C@H](Cc2ccccc2)NC(=O)CNC(=O)[C@H](Cc2ccc(O)cc2)NC(=O)[C@H](CC(C)C)NC(=O)[C@H](CCCNC(N)N)NC(=O)[C@@H](NC(=O)CN)CSSC[C@@H](C(=O)NCC(=O)O)NC(=O)CNC(=O)[C@H](Cc2cnc[nH]2)NC1=O (H-GC[Orn(CH(NH2)2)]LYGFKIHGCG-OH; disulfide 2-12),Kd,"protein: Casein kinase II subunit alpha, PDB entry 4ib5",0.56 µM (active)
CC[C@H](C)[C@@H]1NC(=O)[C@H](Cc2cnc[nH]2)NC(=O)[C@H]([C@@H](C)CC)NC(=O)[C@H](CCCNC(N)N)NC(=O)[C@@H](N)CSSC[C@@H](C(=O)O)NC(=O)[C@H]([C@@H](C)O)NC(=O)[C@H](Cc2ccc(O)cc2)NC(=O)[C@H](Cc2ccccc2)NC(=O)[C@H](C)NC(=O)[C@H](CCCNC(N)N)NC(=O)CNC(=O)[C@@H]2CCCN2C(=O)CNC1=O,Kd,"protein: Fab mAb 447-52D Light Chain, PDB entry 4m1d",0.023 µM (active)
COc1cc2c(Nc3ccc(NC(=O)c4ccccc4)cc3)ncnc2cc1O,Kd,"protein: Bifunctional protein GlmU, PDB entry 4e1k",0.5 µM (active)
NC(N)NC[C@H]1Cc2ccccc2[C@@H]1NC(=O)C(=O)Nc1ccc(Cl)c(F)c1,Kd,"protein: HIV-1 glycoprotein, PDB entry 4i54",0.11 µM (active)
NCCCCCC(=O)N[C@H]1Cc2ccccc2[C@@H]1Cc1ccc2c(c1C(=O)O)OCO2,Kd,"protein: INTEGRASE, PDB entry 4cgi",752 µM (active)
same,Kd,"protein: INTEGRASE, PDB entry 4cgj",1460 µM (active)
O[P+](O)(O)O[P+](O)(O)O[P+](O)(O)O,Kd,"protein: DNA primase small subunit, PDB entry 4lil",12.5 µM (active)
same,Kd,"protein: Thiamine-triphosphatase, PDB entry 3tvl",100 µM (active)
C[C@@H](O)[C@H](NC(=O)[C@@H]1CCCN1C(=O)[C@H](CO[P+](O)(O)O)NC(=O)[C@@H](N)Cc1ccc(O)cc1)C(=O)N[C@@H](CO)C(=O)N1CCC[C@H]1C(=O)N[C@@H](CO)C(=O)N[C@@H](Cc1ccc(O)cc1)C(=O)N[C@@H](CO[P+](O)(O)O)C(=O)N1CCC[C@H]1C=O,Kd,"protein: CTD INTERACTING DOMAIN of RNA processing factor SCAF8, PDB entry 3d9l",68 µM (active)
C[C@@H](O)[C@H](NC(=O)[C@@H]1CCCN1C(=O)[C@H](CO[P+](O)(O)O)NC(=O)[C@@H](N)Cc1ccc(O)cc1)C(=O)N[C@@H](CO[P+](O)(O)O)C(=O)N1CCC[C@H]1C(=O)N[C@@H](CO)C(=O)N[C@@H](Cc1ccc(O)cc1)C(=O)N[C@H](C=O)CO[P+](O)(O)O,Kd,"protein: CTD INTERACTING DOMAIN of RNA processing factor SCAF8, PDB entry 3d9k",19 µM (active)
